Laboratory results as given in PubChem BioAssay (Tox21).
Active and inactive are the calls of the source. Entries that show only a call come without a potency. The call rests on the fitted dose curve; in most records, active means well fitted curve in the direction sought with a large enough effect in the repeat runs; inconclusive means weak or mixed curves; inactive means flat fitted curve, though single readings scatter.

Experiment: qHTS assay to test for compound auto fluorescence at 590 nm (red) in HEK293 cell free culture (AID 720683)
Settings: cell-free medium autofluorescence, Ex540/Em590 red; series mostly up to 46 µM
Summary of the method: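 Red-channel autofluorescence of compounds in culture medium (DMEM, 10% FBS), no cells, measured at 540/590 nm. Rose Bengal sodium is the reference fluorophore for equivalence.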

| Compound | Potency |
| --- | --- |
| CCCCCC(O)/C=C/C=O (stereo not given) | inactive |
| O=C(Cn1c(=O)sc2ccc(Cl)cc21)N1CCN(CCO)CC1 | inactive |
| COc1ccc2c(c1)OC(C)(C)C(c1ccccc1)C2c1ccc(OCCN2CCCC2)cc1 (stereo not given) | inactive |
| CCCCCCOc1ccc(C(=N)N(CCCC)CCCC)c2ccccc12 | inactive |
| C[C@H](N)C(=O)N[C@@H](C)P(=O)(O)O | inactive |
| OC[C@H]1OC([S-])[C@H](O)[C@@H](O)[C@@H]1O.[Au+] (stereo not given in full) | inactive |
| CC[C@@H](C(=O)[C@@H](C)[C@@H](O)[C@H](C)[C@@H]1O[C@@H]([C@@H](CC)C(=O)O)CC[C@@H]1C)[C@H]1O[C@]2(C=C[C@@H](O)[C@]3(CC[C@@](C)([C@H]4CC[C@](O)(CC)[C@H](C)O4)O3)O2)[C@H](C)C[C@@H]1C | inactive |
| C=C1CC[C@H](O)CC1=C/C=C1\CCC[C@]2(C)[C@@H]([C@H](C)CCCC(C)(C)O)CC[C@@H]12 | inactive |
| O=C(COc1ccc(Cl)cc1)OCCNC12CC3CC(CC(C3)C1)C2 | inactive |
| CCOC(=O)Oc1c(OC)cc(C(=O)O[C@@H]2C[C@@H]3CN4CCc5c([nH]c6cc(OC)ccc56)[C@H]4C[C@@H]3[C@H](C(=O)OC)[C@H]2OC)cc1OC | inactive |
| Nc1nc2[nH]cc(CCc3ccc(C(=O)N[C@@H](CCC(=O)O)C(=O)O)cc3)c2c(=O)[nH]1 | inactive |
| CC(CC(c1ccccc1)c1ccccc1)NC(C)(C)C (stereo not given) | inactive |
| NC[C@@H]1O[C@H](O[C@H]2[C@@H](O)[C@H](O[C@@H]3[C@@H](O)[C@H](N)C[C@H](N)[C@H]3O[C@H]3O[C@H](CN)[C@@H](O)[C@H](O)[C@H]3N)O[C@@H]2CO)[C@H](N)[C@@H](O)[C@@H]1O | inactive |
| OC1OC[C@@H](O)[C@H](O)[C@@H]1O (stereo not given in full) | inactive |
| CCN(CC)c1ccc(C(=C2C=CC(=[N+](CC)CC)C=C2)c2ccccc2)cc1 | inactive |
| CC(CCc1ccc(O)cc1)NCC(O)c1ccc(O)cc1 (stereo not given) | inactive |
| CC(=O)Nc1c(I)c(C(=O)O)c(I)c(N(C)C(C)=O)c1I | inactive |
| C[C@]12C=CC(=O)N[C@@H]1CC[C@@H]1[C@@H]2CC[C@]2(C)[C@@H](C(=O)Nc3cc(C(F)(F)F)ccc3C(F)(F)F)CC[C@@H]12 | inactive |

| Compound | Potency |
| --- | --- |
| CCC(Oc1ccccc1)C(=O)N[C@@H]1C(=O)N2[C@@H]1SC(C)(C)[C@@H]2C(=O)O (stereo not given in full) | inactive |
| COc1c(O[C@@H]2O[C@H](CO)[C@@H](O)[C@H](O)[C@H]2O)cc2c(c1OC)-c1ccc(SC)c(=O)cc1[C@@H](NC(C)=O)CC2 | inactive |
| CC[C@@H]1/C=C(\C)C[C@H](C)C[C@H](OC)[C@H]2O[C@@](O)(C(=O)C(=O)N3CCCC[C@H]3C(=O)O[C@H](/C(C)=C/[C@@H]3CC[C@@H](Cl)[C@H](OC)C3)[C@H](C)[C@@H](O)CC1=O)[C@H](C)C[C@@H]2OC | inactive |
| C[C@H](O)[C@H](O)[C@H]1CNc2nc(N)[nH]c(=O)c2N1 | inactive |
| COc1ccc(C[C@H](N)C(=O)N[C@H]2[C@@H](O)[C@H](n3cnc4c(N(C)C)ncnc43)O[C@@H]2CO)cc1 | inactive |
| O=C(NNCNNC(=O)c1ccncc1)c1ccncc1 | inactive |
| CC(O)[C@H]1CC[C@H]2[C@@H]3CC[C@@H]4C[C@@H](O)CC[C@]4(C)[C@H]3CC[C@]12C (stereo not given in full) | inactive |
| CCCCc1cc2c(=O)c(C(=O)OC)c[nH]c2cc1OCc1ccccc1 | inactive |
| C=C[C@]1(C)C[C@@H](OC(=O)CSCCN(CC)CC)[C@]2(C)[C@H](C)CC[C@]3(CCC(=O)[C@H]32)[C@@H](C)[C@@H]1O | inactive |
| CCCCCCCCCCCCCCCCCC(=O)OCC(C)O (stereo not given) | inactive |
| CCCCC[C@H](O)/C=C/[C@@H]1[C@H]2C/C(=C/CCCC(=O)O)O[C@H]2C[C@H]1O | inactive |
| CCOC(=O)[C@@H](N)CS | inactive |
| CC1(C)S[C@@H]2[C@H](NC(=O)C(N)c3ccccc3)C(=O)N2[C@H]1C(=O)OC1OC(=O)c2ccccc21 (stereo not given in full) | inactive |
| CN1CCc2c(c3ccccc3n2Cc2ccccc2)C1 | inactive |
| CN(C)CCOc1ccccc1Cc1ccccc1 (tested in a mixture with another compound) | inactive |
| CCOC(=O)c1c[nH]c2cc(OCC(C)C)c(OCC(C)C)cc2c1=O | inactive |
| CN(CCO)CC(O)Cn1cnc2c1c(=O)n(C)c(=O)n2C (stereo not given) (tested in a mixture with another compound) | inactive |
